For eight molecules, Potency results are on record in PubChem BioAssay AID2202239 (National Center for Advancing Translational Sciences (NCATS), 2025).

This assay in a line: Identification of antibody-drug conjugate (ADC) payloads which are substrates of ATP-binding cassette drug efflux transporters: ABCB1-HeLa-KB-8-5-11 cell line with tariquidar. The following applies: KB-8-5-11 (P-gp) + tariquidar, viability, CellTiter-Glo, 48 h. An excerpt:
Antibody-drug conjugates (ADCs) feature an antibody recognizing a specific protein joined to a potent toxic payload. Numerous antibody-drug conjugates have received FDA approval; however, clinical resistance arises. Resistance mechanisms include decreased expression or mutation of the antibody target, impaired payload release, or increased expression of ATP-binding cassette (ABC) efflux transporters associated with multidrug resistance. We therefore sought to characterize the interaction of ABC multidrug transporters with ADC payloads. We performed a high-throughput screen with 27 common ADC payloads using cells lines expressing ABC transporters P-glycoprotein (P-gp, encoded by ABCB1) or ABCG2 (encoded by ABCG2). Confirmatory assays were also performed using cells transfected to express P-gp, ABCG2, or MRP1 (encoded by ABCC1). Several commonly used ADC payloads were substrates of P-gp, including calicheamicin gamma1, monomethyl auristatin E, DM1, and DM4. All the pyrrolobenzodiazepines tested - SJG136, SGD-1882, SG2057, and SG3199 - were substrates of P-gp, ABCG2, and MRP1. […] These findings highlight the risk of transporter-mediated resistance with certain ADC payloads and underscore the importance of selecting payloads that evade ABC transporter recognition in future ADC development.
HEK-293 cells were transfected with empty vector (pcDNA) or vector containing the human ABCB1 (MDR-19), ABCG2 (R-5), or ABCC1 gene (MRP1) and were maintained in EMEM with 2 mg/mL G418 added to maintain transporter expression. The HeLa derivative KB-3-1 and the P-gp overexpressing KB-8-5-11 subline were maintained in DMEM; KB-8-5-11 additionally received 100 ng/mL colchicine. H460 parental cells were obtained from the Division of Cancer Treatment and Diagnosis Tumor Repository, National Cancer Institute at Frederick, MD and were cultured in RPMI. The ABCG2 expressing subline H460 MX20 was generated by selecting H460 cells in 20 nM mitoxantrone. Media in all cases was supplemented with 10% FBS and 1% penicillin-streptomycin. We explored 27 common ADC payloads, in two orthogonal, paired cell line sets-a drug selected and transfected set for each transporter--to identify substrates of the ABC transporters P-gp and ABCG2. Compounds were sourced from Levena Biopharma (San Diego, CA), Selleck Chem (Houston, TX), ChemieTek (Indianapolis, IN), or Microsource Discovery Systems (Gaylordsville, CT). Screening was performed as previously described. Briefly, cells were plated at a density of 500 cells/well in 1536 well plates with compounds added using a 1536-head pin tool (Kalypsys, San Diego CA). Cells were incubated with cytotoxic drugs and processed with CellTiter Glo reagent (Promega, Madison, WI) to determine viability after 48 hours. P-gp substrates were identified by comparing compound activity between paired sets of low-expressing (sensitive) and over-expressing (resistant) cell lines.

Active and inactive are the calls of the source. The call rests on the fitted dose curve; in most records, active means well fitted inhibition curve with a large enough effect; inactive means flat fitted curve, though single readings scatter. Square brackets hold non-standard residues; d marks the D form. Peptide text beside a SMILES is read from it. Dolaproine = CO[C@@H]([C@@H]1CCCN1)[C@@H](C)C(=O)O; Dil = CC[C@H](C)[C@H](NC)[C@@H](CC(=O)O)OC; NMeV = CN[C@H](C(=O)O)C(C)C

On to `COc1cccc2c1C(=O)c1c(O)c3c(c(O)c1C2=O)C[C@@](O)(C(=O)CO)C[C@@H]3O[C@H]1C[C@H](N)[C@H](O)[C@H](C)O1`, for which the Potency was 236 nM (active).
In the case of `CC[C@]1(O)CC2CN(CCc3c([nH]c4ccccc34)[C@@](C(=O)OC)(c3cc4c(cc3OC)N(C)[C@H]3[C@@](O)(C(=O)OC)[C@H](OC(C)=O)[C@]5(CC)C=CCN6CC[C@]43[C@@H]65)C2)C1` (stereo partly drawn) it was 6.7 nM (active).
Take `CC[C@H](C)[C@@H]([C@@H](CC(=O)N1CCC[C@H]1[C@H](OC)[C@@H](C)C(=O)N[C@@H](Cc1ccccc1)C(=O)O)OC)N(C)C(=O)[C@@H](NC(=O)[C@@H](NC)C(C)C)C(C)C` (H-[NMeV]V[Dil][Dolaproine]F-OH): the Potency was 37.5 nM (active).
In the case of `Cc1nc(Nc2ncc(C(=O)Nc3c(C)cccc3Cl)s2)cc(N2CCN(CCO)CC2)n1` it was 13300 nM (active); in that of `COC(=O)c1cc2c3c(cc(O)c2[nH]1)N(C(=O)c1cc2cc(OC)c(OC)c(OC)c2[nH]1)CC3CCl` (stereo not drawn), 0.6 nM (active).
Regarding `CC[C@H](C)[C@@H]([C@H](N)CC(=O)N1CCC[C@H]1[C@H](OC)[C@@H](C)C(=O)N[C@@H](Cc1ccccc1)c1nccs1)N(C)C(=O)[C@@H](NC(=O)[C@H](C(C)C)N(C)C)C(C)C`, the Potency is 0.0472 nM (active).
In the case of `COc1ccc(C2=CN3C(=O)c4cc(OC)c(OCCCOc5cc6c(cc5OC)C(=O)N5C=C(c7ccc(N)cc7)C[C@@H]5C=N6)cc4N=C[C@H]3C2)cc1` it was 59.4 nM (active).
On to `CCc1c2c(nc3ccc(O)cc13)-c1cc3c(c(=O)n1C2)COC(=O)[C@]3(O)CC`, for which the Potency was 298 nM (active).
